For 13 molecules, growth results are on record in PubChem BioAssay (NCI).

Among the test systems are HCT-15 colon; HT29 colon; SNB-75 CNS; SNB-19 CNS; U251 CNS; SK-MEL-5 melanoma; UACC-62 melanoma; LOX IMVI melanoma; SK-MEL-28 melanoma; PC-3 prostate.
Common to all, as to assay: NCI-60 one-dose screen, 48 h (100 = growth as untreated, 0 = no growth, -100 = all killed)
What all share (details): 10 µM unless noted

Compounds without any hit were thinned out: in the full panel of roughly 83,000, 20% have a hit.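 48-hour exposure, single concentration, 96-well plates; percent growth endpoint where 0 means no net growth. Active: below 10.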 Values without a mark were called inactive. Active and inactive are the calls of the source.

With `CN1CCN=C1c1ccc(NC(=O)c2ccc(C(=O)Nc3ccc(C4=NCCN4C)cc3)cc2)cc1`, the growth with HCT-15 colon is 108%; in the assay on HT29 colon, 98.8%; with SNB-75 CNS it was 91.2%; in the assay on SNB-19 CNS it was 92%; in the assay with U251 CNS, 93.6%; in the assay on SK-MEL-5 melanoma, 84.7%. Besides, the growth with UACC-62 melanoma was 91.8%; in the assay on LOX IMVI melanoma it was 94.2%; with SK-MEL-28 melanoma, 110%.
Regarding `FC(F)(F)c1nc2c(NCc3ccc(-c4ccccc4)cc3)cccc2[nH]1`, the growth in the assay with HCT-15 colon was 68.4%; with HT29 colon, 84.4%; with SNB-75 CNS, 90.7%; in the assay on SNB-19 CNS it was 117%; in the assay on U251 CNS, 66.6%; in the assay on SK-MEL-5 melanoma it was 88.4%. For the same molecule, the growth was 72.1% with UACC-62 melanoma, 82.4% in the assay with LOX IMVI melanoma and 92.1% in the assay on SK-MEL-28 melanoma.
On to `Fc1ccc(CNc2cccc3[nH]c(C(F)(F)F)nc23)cc1`, for which the growth was 98.3% in the assay on HCT-15 colon; 104% in the assay with HT29 colon; 73.9% in the assay on SNB-75 CNS; 79.2% in the assay on SNB-19 CNS; 80.7% with U251 CNS; 96.1% in the assay on SK-MEL-5 melanoma. Also, the growth in the assay with UACC-62 melanoma is 79.6%; in the assay with LOX IMVI melanoma, 99.4%; with SK-MEL-28 melanoma it was 89%.
For the molecule `Cc1nn(-c2ccc(F)cc2)c2ncnc(Nc3ccc(NC(=O)Nc4ccc(Cl)c(C(F)(F)F)c4)cc3)c12`, the growth in the assay on HCT-15 colon was 11.2%; in the assay with HT29 colon it was 37.9%; in the assay on SNB-75 CNS, 32.4%; in the assay on SNB-19 CNS, 23.7%; with U251 CNS, 19.5%; in the assay on SK-MEL-5 melanoma, 61.1%. The growth in the assay on UACC-62 melanoma is 11%; in the assay with LOX IMVI melanoma, 34.8%; in the assay on SK-MEL-28 melanoma it was 17.8%.
For `CC1=C[C@H]2c3c(c(O)c(O)c4oc5cc(O)ccc5c(=O)c34)[C@H](c3cc(O)c(O)c4oc5cc(O)ccc5c(=O)c34)[C@H]2C(C)(C)C1`, the growth with HCT-15 colon was 33.4%; with HT29 colon it was 20.2%; in the assay with SNB-75 CNS it was 21.3%; in the assay on SNB-19 CNS it was 22.1%; in the assay on U251 CNS it was 14.8%; in the assay on PC-3 prostate, 29.7%. The growth with LOX IMVI melanoma is 16.2%; with SK-MEL-28 melanoma, 46.9%.
Regarding `Nc1ccc(-c2cc3c(Nc4ccc(Oc5cccc(C(F)(F)F)c5)c(Cl)c4)ncnc3s2)cc1`, the growth with HCT-15 colon was 44.6%; in the assay with HT29 colon, 64%; in the assay on SNB-75 CNS it was 78.1%; with SNB-19 CNS, 89.8%; in the assay with U251 CNS, 79%; with SK-MEL-5 melanoma, 70.9%. The values for the growth in the assay on UACC-62 melanoma, in the assay with LOX IMVI melanoma and in the assay on SK-MEL-28 melanoma were 81.9%, 50.1% and 83.1%, respectively.
On to `O=C1CC[C@H](c2ccc(O)c3c2C(=O)[C@@H]2O[C@@H]2C3=O)c2cccc(O)c21`, for which the growth in the assay with HCT-15 colon was 42.5%; in the assay with HT29 colon, -17.2% (active); with SNB-75 CNS, 81.3%; with SNB-19 CNS, 92%; in the assay with U251 CNS, 78.7%; with SK-MEL-5 melanoma, 92.6%. Also, the growth in the assay with UACC-62 melanoma is 39.4%; in the assay with LOX IMVI melanoma it was -62.6% (active); with SK-MEL-28 melanoma it was -7.72% (active).
Consider `Cc1ccc(C(SCC(N)C(=O)O)(c2ccccc2)c2ccc(C)cc2)cc1` (stereo unspecified), for which the growth with HCT-15 colon was 20.1%; in the assay with HT29 colon it was 1.66% (active); in the assay with SNB-75 CNS it was 16.8%; with SNB-19 CNS it was 36.5%; in the assay on U251 CNS it was 7.96% (active); with SK-MEL-5 melanoma, 16.7%. Besides, the growth with UACC-62 melanoma is 13.6%; in the assay with LOX IMVI melanoma, 41.7%; in the assay on SK-MEL-28 melanoma, 30%.
Consider `Cc1cc2c3ccccc3ccc2[n+]2ccccc12`, for which the growth in the assay with HCT-15 colon is 105%; with HT29 colon, 69%; with SNB-75 CNS it was 14.6%; in the assay with SNB-19 CNS it was 4.52% (active); with U251 CNS, 6.05% (active); in the assay with SK-MEL-5 melanoma it was -44.8% (active). The growth in the assay on UACC-62 melanoma was 59.8%; with LOX IMVI melanoma it was 74.4%; in the assay with SK-MEL-28 melanoma it was 14.9%.
Take `CN(C)S(=O)(=O)c1cccc(-c2nc3sc4c(c3c(=O)[nH]2)CCCC4)c1`: the growth in the assay on HCT-15 colon is 115%; in the assay on HT29 colon, 19.5%; in the assay on SNB-75 CNS, -12.3% (active); in the assay on SNB-19 CNS, 53.5%; with U251 CNS it was 1.85% (active); in the assay on SK-MEL-5 melanoma it was 77.3%. The growth in the assay with UACC-62 melanoma was 71.1%; with LOX IMVI melanoma it was 174%; with SK-MEL-28 melanoma, 82.2%.
With `CCOC(=O)n1cc(-c2nonc2-c2cn(C)c3ncccc23)c2ccccc21`, the growth in the assay on HCT-15 colon was 60.2%; in the assay with HT29 colon, 79.5%; with SNB-75 CNS, 61.6%; in the assay on SNB-19 CNS it was 89.3%; in the assay on U251 CNS, 83.2%; in the assay with SK-MEL-5 melanoma, 77.3%. For the same molecule, the growth is 64.6% in the assay with UACC-62 melanoma, 84.3% with LOX IMVI melanoma and 104% with SK-MEL-28 melanoma.
Take `C#CCOc1ccc2ncnc(NCc3cccc(NC(=O)CCl)c3)c2c1`: the growth with HCT-15 colon is 22.6% [8.25 µM]; in the assay with HT29 colon it was 19.9% [8.25 µM]; in the assay with SNB-75 CNS, 55.7% [8.25 µM]; in the assay with SNB-19 CNS it was 37.8% [8.25 µM]; in the assay with U251 CNS, -19.2% [8.25 µM] (active); with SK-MEL-5 melanoma it was 23.8% [8.25 µM]. Besides, the growth with UACC-62 melanoma is 31.8% [8.25 µM]; with LOX IMVI melanoma, 46.7% [8.25 µM]; in the assay on SK-MEL-28 melanoma, 58.1% [8.25 µM].
For `COc1ccc(C(=S)N2CCN(c3cccc(Cl)c3)CC2)cc1`, the growth with HCT-15 colon was 108%; in the assay on HT29 colon it was 101%; with SNB-75 CNS, 93.2%; in the assay on SNB-19 CNS, 101%; in the assay on U251 CNS, 112%; with SK-MEL-5 melanoma it was 130%. The growth with UACC-62 melanoma was 85.2%; with LOX IMVI melanoma, 103%; in the assay with SK-MEL-28 melanoma, 103%.
